Screening data from PubChem BioAssay.
Only some compounds are listed: those with a hit (about 11% of all), similar ones and a draw of the others.
BAZ2B inh = blocks human BAZ2B | AlphaScreen BAZ2B-H3K14Ac peptide displacement | Potency, µM (top dose mostly 114 µM), most hits filed as inhibitors | 360,000 compounds, 4.4% hits | AID 504333 | Q9UIF8; note: nearly all actives have a fitted effect of over 60% in size
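BAZ2B (50 nM) with biotin-H3(5-23)K14Ac peptide (50 nM) in PBS pH 7.4, 0.01% Tween-20, preformed 30 min, then compound 30 min at room temperature; top concentration 110uM. AlphaScreen streptavidin donor/nickel chelate acceptor beads (10 ug/mL final), 20 min dark, signal read.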
G9a inh = blocks human histone lysine methyltransferase G9a; Q96KQ7; G9a H3K9 monomethylation, AlphaScreen, 2 h; Potency, µM (series often up to 102 µM), most hits filed as inhibitors; 350,000 compounds, 8.8% hits; AID 504332; note: nearly all actives have a fitted effect of over 75% in size
Target sequence (Q96KQ7 913-1193 limits assumed): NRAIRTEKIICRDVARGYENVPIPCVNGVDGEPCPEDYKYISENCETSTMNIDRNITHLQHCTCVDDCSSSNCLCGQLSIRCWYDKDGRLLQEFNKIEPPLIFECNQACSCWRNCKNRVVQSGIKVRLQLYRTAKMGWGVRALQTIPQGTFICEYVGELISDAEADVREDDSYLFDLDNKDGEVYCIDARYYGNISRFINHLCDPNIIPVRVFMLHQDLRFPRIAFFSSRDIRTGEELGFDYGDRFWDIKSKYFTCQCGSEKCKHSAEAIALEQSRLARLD
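Methyltransferase reactions run at room temperature for 2 h (20 nM enzyme, 500 nM biotin-H3K9 peptide, 20 uM SAM) after a 15 min compound preincubation; product detected by AlphaScreen beads and anti-H3K9me1 antibody.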
HP1b binding inh = inhibitors of HP1-beta chromodomain binding to methylated histone tails; P83916; AlphaScreen HP1-beta / biotin-H3K9me3 peptide binding; Potency, µM (top dose mostly 114 µM), actives largely listed as inhibitors; 390,000 compounds, 0.56% hits; note: nearly all actives have a fitted effect of over 70% in size
Target sequence (P83916 whole entry, looked up): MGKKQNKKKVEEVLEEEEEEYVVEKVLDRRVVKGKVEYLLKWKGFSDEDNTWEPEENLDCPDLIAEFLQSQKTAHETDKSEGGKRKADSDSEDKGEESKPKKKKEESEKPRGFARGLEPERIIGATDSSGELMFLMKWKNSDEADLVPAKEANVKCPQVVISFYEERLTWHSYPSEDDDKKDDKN
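HP1-beta protein (50 nM final) preincubated 30 min at room temperature with biotinylated H3(1-18)K9me3 peptide (50 nM) in PBS pH 7.4, 0.01% Tween-20, then compound added for 30 min. AlphaScreen streptavidin donor/nickel chelate acceptor beads (10 ug/mL final), 30 min dark, luminescence read.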
JMJD2A Tudor = blocks the human JMJD2A Tudor domain. Potency, µM (highest dose often 114 µM), most hits filed as inhibitors. AlphaScreen JMJD2A-Tudor / H3K4me3 peptide binding. 390,000 compounds, 4.4% hits; note: nearly all actives have a fitted effect of over 50% in size
L3MBTL1 block = inhibitors of human L3MBTL1; AlphaScreen L3MBTL1–H3K9me1 peptide binding; Potency, µM (highest dose often 57.1 µM), actives largely listed as inhibitors; 230,000 compounds, 0.66% hits; note: nearly all actives have a fitted effect of over 60% in size
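L3MBTL1 50 nM + b-AHA-H3(1-15)K9me1 75 nM, 30 min RT; compound added, 30 min RT; streptavidin donor/Ni-chelate acceptor beads 10 ug/mL each final, 30 min RT dark; AlphaScreen read.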
Of the large screens only hits and unclear results are named; the others gave an inactive call. Calls come from the whole dose curve; as a rule, active = well fitted inhibition curve with a large enough effect; inconclusive = small, poorly fitted or top-dose-only effect; inactive = no such curve, though single readings can be large or run the other way.

CCc1ccc2[nH]c(=O)c(-c3ccccc3)c(O)c2c1	none
O=C(C1=C(O)C(=O)N(CCCn2ccnc2)C1c1ccccc1)c1ccco1 (centres undefined)	none (no result: G9a inh, L3MBTL1 block)
CCCN1CCC(=O)N([C@H](COc2ccccc2)c2ccccc2)CC1	BAZ2B inh inconclusive, G9a inh 39.8µM
O=C(Nc1ccc(Cl)c(Cl)c1)c1cc(S(=O)(=O)N2CCN(c3cccc(Cl)c3)CC2)ccc1F	none (no result: L3MBTL1 block)
Cc1cccc(C(=O)NC(=O)Nc2ccc(-n3nc(C(F)(F)F)cc3C(F)(F)F)cc2)c1	none (no result: L3MBTL1 block)
Cc1cc(CN(C)Cc2ccc(OCC(O)CN(C)Cc3ccccc3)cc2)on1 (centres undefined)	none
CCOP(=O)(OCC)c1nc(-c2ccccc2Cl)oc1N1CCOCC1	none
Cc1onc(-c2ccccc2Cl)c1C(=O)O/N=C(\N)c1ccc([N+](=O)[O-])o1	BAZ2B inh inconclusive, G9a inh 35µM, JMJD2A Tudor inconclusive
Cc1ccc(C(=O)C2=C(O)C(=O)N(c3ncccn3)C2c2cccc(Cl)c2)o1 (centres undefined)	BAZ2B inh inconclusive, G9a inh 10µM (no result: HP1b binding inh, JMJD2A Tudor)
CCCc1cc(=O)[nH]c(SCC(=O)c2cc(C)n(C3CC3)c2C)n1	BAZ2B inh inconclusive (no result: G9a inh)
CCN1CCN(c2ccc(S(=O)(=O)N3CCCCC3)cc2NC(=O)/C=C/c2cccc(OC)c2OC)CC1	BAZ2B inh inconclusive, JMJD2A Tudor inconclusive (no result: G9a inh, L3MBTL1 block)
C/C=C/c1ccc(OCC(=O)Nc2ccc(C(N)=O)cc2)c(OC)c1	none
O=C(Cc1ccc(NC(=O)N2CCCCc3ccccc32)cc1)Nc1ccccc1Br	none (no result: L3MBTL1 block)
CN1/C(=C\C(=O)c2ccccc2Cl)c2ccccc2CC1(C)C	BAZ2B inh inconclusive, G9a inh inconclusive
CCc1ccc(OCC(=O)O/N=C(\N)c2ccccn2)cc1	G9a inh inconclusive
CC(C)c1cnc2c(c1SCC(=O)c1ccccc1)c(=O)n(C)c(=O)n2C	none (no result: L3MBTL1 block)
Cc1ccc2[nH]c3c(c2c1)CN(C(=O)CN1CCCCC1)CC3	BAZ2B inh inconclusive, G9a inh 50µM (no result: L3MBTL1 block)
Cc1ccc(C(=O)NC(=S)NNC(=O)COc2ccccc2C)cc1	G9a inh 3.55µM, JMJD2A Tudor 22.4µM
COCCN1C(=O)C(=O)/C(=C(/O)c2ccc(S(=O)(=O)N3CCOCC3)cc2)C1c1cccc(Cl)c1 (centres undefined)	none
COc1ccc(N(CC(=O)N2CCN(C)CC2)S(=O)(=O)c2cc(C)ccc2OC)cc1Cl	none (no result: L3MBTL1 block)
CCN(CCN(C)C)C(=O)c1ccc2c(c1NCCO)C(=O)c1ccccc1C2=O	BAZ2B inh 50.1µM, G9a inh 15.8µM, HP1b binding inh inconclusive (no result: L3MBTL1 block)
Cc1c(CCC(=O)O)c(=O)n2c([nH]c3ccccc32)c1C#N	G9a inh 2.2µM (no result: L3MBTL1 block)
CC(=O)C1=C(O)C(=O)N(c2ccc(Br)cc2)C1c1ccccc1[N+](=O)[O-] (centres undefined)	G9a inh 40µM
COc1ccc(NC(=O)c2ccco2)cc1NC(=O)C(C)(C)Oc1ccc(Cl)cc1	BAZ2B inh inconclusive, G9a inh inconclusive (no result: L3MBTL1 block)
O=C(CSc1nc2nn(-c3ccccc3)c(=O)c-2c2n1CCCCC2)c1ccc(O)c(O)c1	BAZ2B inh 10µM, HP1b binding inh 28µM, JMJD2A Tudor 11µM, L3MBTL1 block 8.9µM
COc1cc(/C=C/C(=O)Nc2nnc(CC(C)(C)C)s2)cc(OC)c1OC	G9a inh 2.2µM, HP1b binding inh inconclusive, JMJD2A Tudor inconclusive
c1ccc(N=c2nc(-c3ccccc3)n(-c3ccccc3)s2)cc1	none (no result: BAZ2B inh, G9a inh, L3MBTL1 block)
CCOc1ccc2nc(NC(=O)Nc3ccccc3)sc2c1	none (no result: L3MBTL1 block)
CCCOc1ccc(N2C(=O)CC(SCCN)C2=O)cc1 (centres undefined)	G9a inh 3.5µM
CCOc1ccccc1C1C(C#N)=C(N)Oc2cc(C)n(Cc3ccccn3)c(=O)c21 (centres undefined)	G9a inh 50µM
COc1ccc(OC)c(S(=O)(=O)N2CCN3CCCC3C2)c1 (centres undefined)	none
CCc1ccccc1NC(=O)N1CCCn2nc(C)cc21	none (no result: L3MBTL1 block)
CCOc1ccc(C(=O)Nc2ccc(C(=O)OCc3cc(=O)n4c(C)csc4n3)cc2)cc1	none (no result: L3MBTL1 block)
Fc1ccc(Nc2c(-c3ccco3)nc3ccccn23)cc1	BAZ2B inh 45µM, G9a inh inconclusive, JMJD2A Tudor inconclusive
CCCCn1c(N)c(N(Cc2ccccc2OC)C(=O)CN2C(=O)NC(C)(c3ccccc3)C2=O)c(=O)[nH]c1=O (centres undefined)	G9a inh 5.62µM
Cc1ccc(Cn2c(C(=O)O)c(CNC3CCCCCC3)c3ccc(C)cc32)cc1	none (no result: L3MBTL1 block)
COc1ccc(CN2C(=O)c3cccnc3C2Nc2cc(Cl)ccc2OC)cc1 (centres undefined)	BAZ2B inh 25µM, G9a inh inconclusive, JMJD2A Tudor 20µM, L3MBTL1 block inconclusive
COc1cccc(NC(=O)C(C)(C)C)c1	G9a inh 3.2µM
CCC(CC)NCC(O)COc1ccc(Br)cc1 (centres undefined)	BAZ2B inh 28µM, HP1b binding inh inconclusive, JMJD2A Tudor 1µM (no result: L3MBTL1 block)
c1ccc(Cn2nnnc2C(c2ccccc2)N2CCN(c3nc4ccccc4s3)CC2)cc1 (centres undefined)	none (no result: BAZ2B inh)
CC(=O)NCc1ccc(S(=O)(=O)N/N=C/c2ccccc2)cc1	G9a inh 3.2µM
COc1cc(CN2CCN(Cc3ccc(C(F)(F)F)cc3)CC2)cc(OC)c1OC	BAZ2B inh 17.8µM, HP1b binding inh inconclusive, JMJD2A Tudor 20µM
CCCN1CCc2nc(N3CCN(CC)CC3)ncc2C1	G9a inh inconclusive, JMJD2A Tudor inconclusive (no result: L3MBTL1 block)
Cc1ccc(-n2c(C)cc(/C=N/NC(=O)c3ccncc3)c2C)cc1C	BAZ2B inh 50µM, G9a inh 50µM, JMJD2A Tudor inconclusive
O=C1c2ccccc2C(=O)N1c1cccc(O)c1	none (no result: BAZ2B inh, G9a inh, L3MBTL1 block)
O=C(C1=C(O)C(=O)N(Cc2ccccc2)C1c1ccncc1)c1ccco1 (centres undefined)	G9a inh 40µM, JMJD2A Tudor inconclusive
COc1ccccc1C(=O)COC(=O)CCCN=C1NS(=O)(=O)c2ccccc21	none
NC(=S)N=Nc1c(O)n(CCCl)c2ccc(Br)cc12	BAZ2B inh inconclusive
S=C(c1ccc(-c2cccc(Cl)c2)o1)N1CCOCC1	BAZ2B inh 44.7µM, G9a inh inconclusive, HP1b binding inh 35.5µM, JMJD2A Tudor 50.1µM (no result: L3MBTL1 block)
Cc1nn(CCC(=O)NCc2ccc(N(C)C)cc2)c(=O)c2nn(-c3ccccc3)c(C)c12	G9a inh 45µM (no result: L3MBTL1 block)
C#CCOCCOCCOCCNc1nc(N2CCN(C(=O)CCCCCCCCCCNC(=O)[C@H]([C@@H](C)CC)n3cc(CCCCN=C(N)N)nn3)CC2)nc(N2CCN(C(=O)CCCCCCCCCCNC(=O)[C@H](CCCCN)n3cc(C[C@@H](C)CC)nn3)CC2)n1	BAZ2B inh 50µM (no result: HP1b binding inh, JMJD2A Tudor)
CCOc1ccccc1NC(=O)Cc1csc(COc2cccc(C)c2)n1	none (no result: L3MBTL1 block)
CCOc1cc(CNC(=O)NC2COc3ccccc3C2)cc(OCC)c1OCC (centres undefined)	none (no result: L3MBTL1 block)
